Experimental data as given in the supplement of paper PMC11732987, “Enantioselective OTUD7B fragment discovery through chemoproteomics screening and high-throughput optimisation” (Communications Chemistry, 2025).

How the values were obtained:
Test in all cases: log2 ratio of Biotin-Ahx-Ub-VS probe labelling (fragment/DMSO); higher = less target engagement (more negative = stronger competition), active = hit call of the paper (q ≤ 0.05, log2 ratio ≤ -1)
Conditions in all cases: compound concentration: 200 uM; treatment time: 3 h
USP16 = USP16 (UniProt Q9Y5T5)
How it was run: (§1)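 Global-median-normalised Spectronaut label-free quantities were compared by unpaired t-test, and values are average log2 ratios of fragment over vehicle. Only proteins with ≥2 unique peptides were used. HEK293T lysate (495 µg per sample) was treated in triplicate with fragment at 200 µM or vehicle for 3 h and then with Biotin-Ahx-Ub-VS at 0.5 µM final for 1 h. Labelled DUBs were then NeutrAvidin-enriched, digested with LysC and trypsin, and run by diaPASEF LC-MS/MS.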

USP19 = target: T1, USP19 (UniProt O94966)
T1 sequence (whole entry): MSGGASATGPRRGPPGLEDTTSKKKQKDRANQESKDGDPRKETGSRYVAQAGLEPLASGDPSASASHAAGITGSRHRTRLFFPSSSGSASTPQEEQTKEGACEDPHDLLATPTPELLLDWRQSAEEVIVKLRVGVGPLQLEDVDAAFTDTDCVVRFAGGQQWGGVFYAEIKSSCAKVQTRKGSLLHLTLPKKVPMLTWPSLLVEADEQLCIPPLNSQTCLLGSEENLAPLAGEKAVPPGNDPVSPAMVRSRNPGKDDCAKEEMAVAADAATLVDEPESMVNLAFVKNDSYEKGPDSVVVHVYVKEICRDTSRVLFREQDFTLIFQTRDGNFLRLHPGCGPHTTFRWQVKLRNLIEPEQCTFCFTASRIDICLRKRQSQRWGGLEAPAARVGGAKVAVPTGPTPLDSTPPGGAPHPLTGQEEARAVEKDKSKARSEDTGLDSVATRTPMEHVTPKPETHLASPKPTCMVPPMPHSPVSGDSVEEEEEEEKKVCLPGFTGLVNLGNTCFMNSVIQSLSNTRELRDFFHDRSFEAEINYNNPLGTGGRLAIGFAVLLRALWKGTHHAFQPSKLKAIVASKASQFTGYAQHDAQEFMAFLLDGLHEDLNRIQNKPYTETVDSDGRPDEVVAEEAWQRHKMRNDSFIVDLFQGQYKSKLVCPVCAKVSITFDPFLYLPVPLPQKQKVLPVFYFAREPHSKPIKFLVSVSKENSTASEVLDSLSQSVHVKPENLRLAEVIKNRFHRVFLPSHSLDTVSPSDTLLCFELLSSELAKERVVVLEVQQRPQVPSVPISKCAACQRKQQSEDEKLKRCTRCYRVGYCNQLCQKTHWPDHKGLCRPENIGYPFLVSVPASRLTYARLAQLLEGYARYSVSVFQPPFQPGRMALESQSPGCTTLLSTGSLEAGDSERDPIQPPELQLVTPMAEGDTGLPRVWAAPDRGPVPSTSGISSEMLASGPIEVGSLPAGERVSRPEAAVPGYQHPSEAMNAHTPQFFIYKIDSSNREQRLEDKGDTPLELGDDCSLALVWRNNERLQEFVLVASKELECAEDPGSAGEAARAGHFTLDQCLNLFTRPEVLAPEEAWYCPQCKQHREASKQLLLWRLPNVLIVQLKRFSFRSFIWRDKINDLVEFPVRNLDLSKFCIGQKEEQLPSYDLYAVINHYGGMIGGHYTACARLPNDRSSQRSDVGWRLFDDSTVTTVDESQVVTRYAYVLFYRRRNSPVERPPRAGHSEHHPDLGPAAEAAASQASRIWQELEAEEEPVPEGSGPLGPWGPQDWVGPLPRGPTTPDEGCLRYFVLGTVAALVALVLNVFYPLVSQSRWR
How it was run: as §1

USP24 = USP24 (UniProt Q9UPU5)
How it was run: as §1

USP25 = target: T2, USP25 (UniProt Q9UHP3)
T2 sequence (whole entry): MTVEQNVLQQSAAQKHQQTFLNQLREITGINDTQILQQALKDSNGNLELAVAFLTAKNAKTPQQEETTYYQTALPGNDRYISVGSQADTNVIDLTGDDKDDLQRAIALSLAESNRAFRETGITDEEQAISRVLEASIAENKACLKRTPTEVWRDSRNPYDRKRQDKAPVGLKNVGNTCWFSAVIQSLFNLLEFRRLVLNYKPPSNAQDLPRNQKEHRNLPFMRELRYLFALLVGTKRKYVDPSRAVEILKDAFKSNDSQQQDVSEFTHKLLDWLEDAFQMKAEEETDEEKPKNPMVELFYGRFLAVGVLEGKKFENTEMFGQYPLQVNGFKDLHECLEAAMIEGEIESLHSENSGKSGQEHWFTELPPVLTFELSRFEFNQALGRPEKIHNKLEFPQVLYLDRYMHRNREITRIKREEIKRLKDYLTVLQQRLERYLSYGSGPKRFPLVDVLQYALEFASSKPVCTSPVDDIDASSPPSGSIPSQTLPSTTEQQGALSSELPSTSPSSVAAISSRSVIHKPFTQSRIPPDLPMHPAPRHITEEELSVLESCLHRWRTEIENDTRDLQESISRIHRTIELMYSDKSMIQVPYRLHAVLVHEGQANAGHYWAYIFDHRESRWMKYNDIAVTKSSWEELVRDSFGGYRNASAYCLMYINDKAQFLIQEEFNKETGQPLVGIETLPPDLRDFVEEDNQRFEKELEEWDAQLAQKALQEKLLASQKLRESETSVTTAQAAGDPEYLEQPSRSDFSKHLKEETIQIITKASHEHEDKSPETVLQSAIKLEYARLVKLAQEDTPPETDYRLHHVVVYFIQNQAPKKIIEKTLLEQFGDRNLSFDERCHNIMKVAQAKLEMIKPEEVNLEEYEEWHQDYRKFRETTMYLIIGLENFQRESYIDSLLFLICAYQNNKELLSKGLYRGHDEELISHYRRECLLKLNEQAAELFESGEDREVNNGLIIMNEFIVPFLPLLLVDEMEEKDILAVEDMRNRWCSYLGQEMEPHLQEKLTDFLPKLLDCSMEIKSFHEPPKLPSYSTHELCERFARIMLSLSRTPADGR
How it was run: as §1

USP28 = target: T3, USP28 (UniProt Q96RU2)
T3 sequence (whole entry): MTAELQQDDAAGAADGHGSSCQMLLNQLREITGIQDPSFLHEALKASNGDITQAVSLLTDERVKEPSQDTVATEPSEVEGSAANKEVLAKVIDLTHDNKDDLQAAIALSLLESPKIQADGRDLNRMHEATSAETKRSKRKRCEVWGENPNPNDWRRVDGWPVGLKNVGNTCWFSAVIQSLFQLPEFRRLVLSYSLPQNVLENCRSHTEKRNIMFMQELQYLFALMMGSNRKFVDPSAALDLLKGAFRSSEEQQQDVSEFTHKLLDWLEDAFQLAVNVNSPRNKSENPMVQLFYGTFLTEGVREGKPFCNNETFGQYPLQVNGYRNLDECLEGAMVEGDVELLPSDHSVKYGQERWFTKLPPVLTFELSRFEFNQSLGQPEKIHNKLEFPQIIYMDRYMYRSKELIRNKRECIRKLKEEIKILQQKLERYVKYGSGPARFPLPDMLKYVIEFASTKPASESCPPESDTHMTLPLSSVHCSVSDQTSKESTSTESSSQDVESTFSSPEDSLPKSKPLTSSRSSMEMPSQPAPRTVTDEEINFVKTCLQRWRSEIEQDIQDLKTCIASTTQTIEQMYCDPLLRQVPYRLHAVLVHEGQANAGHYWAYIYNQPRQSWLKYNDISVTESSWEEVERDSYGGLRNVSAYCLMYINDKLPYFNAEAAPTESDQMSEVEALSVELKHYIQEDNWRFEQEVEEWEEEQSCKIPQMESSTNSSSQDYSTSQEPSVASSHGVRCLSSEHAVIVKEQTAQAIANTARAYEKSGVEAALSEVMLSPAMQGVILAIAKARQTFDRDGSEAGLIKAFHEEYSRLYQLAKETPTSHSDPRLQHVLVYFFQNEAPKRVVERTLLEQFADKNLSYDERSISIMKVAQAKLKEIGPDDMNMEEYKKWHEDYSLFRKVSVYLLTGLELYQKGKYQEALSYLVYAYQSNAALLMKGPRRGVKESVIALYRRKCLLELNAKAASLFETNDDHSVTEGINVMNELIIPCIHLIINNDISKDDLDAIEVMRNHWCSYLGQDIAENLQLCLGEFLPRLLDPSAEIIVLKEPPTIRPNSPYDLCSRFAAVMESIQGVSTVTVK
How it was run: as §1

Measured: log2 ratio of Biotin-Ahx-Ub-VS probe labelling

USP24, sequence (Q9UPU5 whole entry): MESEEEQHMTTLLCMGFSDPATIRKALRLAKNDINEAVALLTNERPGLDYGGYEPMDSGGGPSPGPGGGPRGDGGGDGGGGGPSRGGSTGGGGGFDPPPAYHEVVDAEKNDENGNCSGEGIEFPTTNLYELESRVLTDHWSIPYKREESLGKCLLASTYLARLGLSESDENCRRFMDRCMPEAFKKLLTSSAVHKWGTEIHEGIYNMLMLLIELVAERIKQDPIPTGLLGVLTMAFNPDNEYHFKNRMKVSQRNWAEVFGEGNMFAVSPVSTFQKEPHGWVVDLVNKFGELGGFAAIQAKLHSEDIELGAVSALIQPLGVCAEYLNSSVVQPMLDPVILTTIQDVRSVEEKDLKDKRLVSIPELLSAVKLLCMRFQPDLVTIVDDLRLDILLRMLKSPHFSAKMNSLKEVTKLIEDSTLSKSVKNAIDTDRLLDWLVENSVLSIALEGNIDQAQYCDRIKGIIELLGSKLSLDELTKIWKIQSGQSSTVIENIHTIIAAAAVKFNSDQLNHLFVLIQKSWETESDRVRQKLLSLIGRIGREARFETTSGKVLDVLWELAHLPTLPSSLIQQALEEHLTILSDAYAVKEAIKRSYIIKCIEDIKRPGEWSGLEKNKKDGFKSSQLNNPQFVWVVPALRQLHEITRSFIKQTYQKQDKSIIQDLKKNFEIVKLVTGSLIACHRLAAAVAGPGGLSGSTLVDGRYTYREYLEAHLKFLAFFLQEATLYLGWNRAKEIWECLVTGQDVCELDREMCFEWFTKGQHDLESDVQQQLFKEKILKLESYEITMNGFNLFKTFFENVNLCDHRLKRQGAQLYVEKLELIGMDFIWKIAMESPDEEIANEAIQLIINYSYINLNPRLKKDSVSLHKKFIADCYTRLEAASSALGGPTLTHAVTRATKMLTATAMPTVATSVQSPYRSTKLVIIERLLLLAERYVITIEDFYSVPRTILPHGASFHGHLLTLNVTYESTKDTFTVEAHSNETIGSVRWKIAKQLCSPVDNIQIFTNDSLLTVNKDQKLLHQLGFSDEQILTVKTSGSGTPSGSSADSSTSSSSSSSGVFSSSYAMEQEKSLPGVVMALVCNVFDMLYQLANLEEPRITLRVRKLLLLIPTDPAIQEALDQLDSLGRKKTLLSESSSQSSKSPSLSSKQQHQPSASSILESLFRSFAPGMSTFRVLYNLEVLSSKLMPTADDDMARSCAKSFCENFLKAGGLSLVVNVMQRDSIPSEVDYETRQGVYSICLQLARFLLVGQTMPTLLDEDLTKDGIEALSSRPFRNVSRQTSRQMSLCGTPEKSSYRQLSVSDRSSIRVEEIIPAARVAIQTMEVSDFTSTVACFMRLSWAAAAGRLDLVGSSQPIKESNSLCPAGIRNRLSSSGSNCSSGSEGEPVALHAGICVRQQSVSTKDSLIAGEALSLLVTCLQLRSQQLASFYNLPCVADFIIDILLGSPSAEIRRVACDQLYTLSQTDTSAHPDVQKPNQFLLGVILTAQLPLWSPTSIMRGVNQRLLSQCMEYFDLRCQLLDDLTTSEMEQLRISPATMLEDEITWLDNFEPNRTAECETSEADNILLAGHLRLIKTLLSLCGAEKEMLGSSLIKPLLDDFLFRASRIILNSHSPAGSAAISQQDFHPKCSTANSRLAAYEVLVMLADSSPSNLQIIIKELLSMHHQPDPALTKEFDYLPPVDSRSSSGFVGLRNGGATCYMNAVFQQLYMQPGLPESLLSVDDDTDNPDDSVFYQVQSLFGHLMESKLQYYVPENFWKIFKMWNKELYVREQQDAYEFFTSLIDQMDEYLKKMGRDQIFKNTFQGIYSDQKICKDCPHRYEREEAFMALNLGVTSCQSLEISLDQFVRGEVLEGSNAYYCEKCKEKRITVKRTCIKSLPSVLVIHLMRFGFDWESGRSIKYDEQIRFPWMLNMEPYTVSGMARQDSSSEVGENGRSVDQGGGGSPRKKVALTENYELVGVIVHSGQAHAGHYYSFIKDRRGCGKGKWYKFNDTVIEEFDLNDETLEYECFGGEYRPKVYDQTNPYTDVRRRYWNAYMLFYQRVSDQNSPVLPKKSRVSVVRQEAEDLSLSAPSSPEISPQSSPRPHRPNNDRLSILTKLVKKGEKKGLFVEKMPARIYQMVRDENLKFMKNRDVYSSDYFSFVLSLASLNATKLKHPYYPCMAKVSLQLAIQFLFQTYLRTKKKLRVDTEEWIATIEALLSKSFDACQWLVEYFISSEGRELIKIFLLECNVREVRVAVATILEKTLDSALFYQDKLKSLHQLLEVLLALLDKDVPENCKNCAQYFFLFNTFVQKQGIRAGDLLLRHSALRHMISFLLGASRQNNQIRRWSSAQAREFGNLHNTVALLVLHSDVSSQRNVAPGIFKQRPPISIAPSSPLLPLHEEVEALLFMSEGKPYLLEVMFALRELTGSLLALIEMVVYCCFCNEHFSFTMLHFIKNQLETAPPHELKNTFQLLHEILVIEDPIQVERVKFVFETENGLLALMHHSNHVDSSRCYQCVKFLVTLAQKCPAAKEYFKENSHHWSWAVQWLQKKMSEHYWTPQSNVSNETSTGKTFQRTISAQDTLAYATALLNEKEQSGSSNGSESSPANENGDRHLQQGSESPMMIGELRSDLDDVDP
USP16, sequence (Q9Y5T5 whole entry, looked up, the tested form may be a part): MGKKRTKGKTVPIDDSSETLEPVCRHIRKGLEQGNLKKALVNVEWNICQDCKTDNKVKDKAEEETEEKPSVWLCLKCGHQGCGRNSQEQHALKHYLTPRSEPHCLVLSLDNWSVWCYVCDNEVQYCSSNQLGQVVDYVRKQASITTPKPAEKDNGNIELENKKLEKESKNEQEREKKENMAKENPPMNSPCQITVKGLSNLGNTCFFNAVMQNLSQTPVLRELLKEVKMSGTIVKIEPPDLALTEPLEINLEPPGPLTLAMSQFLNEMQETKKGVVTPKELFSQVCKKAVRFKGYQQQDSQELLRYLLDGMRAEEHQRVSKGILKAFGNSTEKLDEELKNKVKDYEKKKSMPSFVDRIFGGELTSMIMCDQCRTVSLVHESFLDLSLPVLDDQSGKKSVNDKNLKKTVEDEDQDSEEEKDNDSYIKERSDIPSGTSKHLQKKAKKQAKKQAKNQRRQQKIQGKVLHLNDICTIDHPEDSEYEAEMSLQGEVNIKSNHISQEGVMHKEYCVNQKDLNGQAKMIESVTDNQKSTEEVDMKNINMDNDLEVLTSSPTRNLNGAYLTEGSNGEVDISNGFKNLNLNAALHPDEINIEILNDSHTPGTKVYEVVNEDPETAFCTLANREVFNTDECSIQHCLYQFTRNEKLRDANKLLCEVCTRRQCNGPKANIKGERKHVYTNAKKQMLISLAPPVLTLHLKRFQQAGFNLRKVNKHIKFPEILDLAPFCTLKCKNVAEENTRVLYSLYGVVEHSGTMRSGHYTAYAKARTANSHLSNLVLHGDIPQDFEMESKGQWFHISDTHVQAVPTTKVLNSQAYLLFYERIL

Cc1ccc(CNC(=O)CCl)nc1C.Cl
inactive: USP16 0.174 | USP19 -0.0635 | USP24 -0.467 | USP25 -0.436 | USP28 -0.456
